Source: PubChem BioAssay (Broad Institute)
aSyn UTR act: Activators via SNCA 5'UTR binding, MLPCN. 7.1% of 300,000 active. activity score, % (tested at 7.5 µM), hits read low. alpha-synuclein 5'UTR reporter, activators screen; in the data active = activity score below about -60%
An asterisk follows results filed as active. Only a sample is shown.

SMILES | aSyn UTR act
O=c1c2ccc([N+](=O)[O-])c3cccc(c32)c2nc3ccccc3n12 | 79
Cn1nc(-c2ccccc2)nc1-c1ccccc1 | -65*
Cc1cc(C)nc(Nc2n[nH]c(-c3cccc4ccccc34)n2)n1 | -88*
Cc1c(C(=O)Nc2nc3ccccc3[nH]2)cccc1[N+](=O)[O-] | -167*
O=[N+]([O-])c1ccc(Cl)c(S(=O)(=O)Nc2cccc(-c3ccc(N4CCOCC4)nn3)c2)c1 | -108*
Cc1ccc(-c2cnc(N)n2C)cc1C | -71*
CCOC(=O)c1cnc2ccc(Cl)cc2c1N1CCN(C)CC1 | -97*
Cc1cccc(Cn2cc(SCC(=O)Nc3nccs3)c3ccccc32)c1 | -156*
CCCOC1CCCN(C(=O)c2cc(COc3ccc(F)c(F)c3)on2)C1 (stereo not given) | -118*
COc1cccc(-c2ncc3ccccn23)c1 | -124*
CC(C)c1ccc2nc3sc(C(=O)N4CCc5ccccc5C4)c(N)c3cc2c1 | -62*
CCc1nnc(NC(=O)c2ccc3ccccc3n2)s1 | -196*
Cc1cccc(-c2noc(-c3ccno3)n2)c1 | -121*
O=C(CCCCN1CCCCC1)c1ccc2c(c1)Cc1ccccc1-2 | -65*
CCCCCC(=O)Nc1ccc2oc(-c3cccnc3)nc2c1 | -75*
O=C(Nc1nc(-c2ccccc2)cs1)c1ccccc1NS(=O)(=O)c1ccc(F)cc1 | 63
Cc1ccc(/C(N)=N/OC(=O)c2ccc3ccccc3c2)cc1 | -124*
Cc1nc(C(=O)Nc2ccccc2)sc1C1(C)CC(c2cccnc2)=NO1 (stereo not given) | -111*
COc1ccc2sc(NC(=O)CC(C)C)nc2c1 | -120*
O=C(Cc1ccccc1[N+](=O)[O-])NCc1ccc(Cl)cc1Cl | -142*
COc1ccc(C2=NN3C(C2)c2ccccc2OC32C(=O)N(C)c3ccccc32)cc1 (stereo not given) | -131*
Cc1cc(C)c2nc(SCC(=O)N3CC(=O)Nc4ccccc43)c(C#N)cc2c1 | 67
Cc1ccc(-c2csc(N3C(=N)SCC3=O)n2)cc1 | -162*
O=C(/C=C/Sc1ccc(C(F)(F)F)cn1)c1ccccc1 | -72*
Cn1cc(CCNCc2cn[nH]c2-c2ccc(-c3ccccc3)cc2)cn1 | -98*
SMILES | aSyn UTR act
Cc1ccc(S(=O)(=O)n2nc(-c3ccc(Cl)cc3)nc2NCc2ccco2)cc1 | -96*
CCOC(=O)C1(Cc2cccc(OC)c2)CCCN(C(=O)c2ccc(OC)o2)C1 (stereo not given) | -126*
O=[N+]([O-])c1cc(Cl)ccc1-c1nc(-c2ccccc2)no1 | -181*
CC1CCN(C(=O)Cn2cnc3c(cnn3C(C)(C)C)c2=O)CC1 | -85*
Cc1ccc(C(C)C)c(OCc2nc(-c3nonc3N)no2)c1 | -92*
NC(=O)C1CCN(C(=O)c2ccc3nc(N4CCCCC4)sc3c2)CC1 | -102*
N#C/C(=C\c1cccs1)c1nc2ccccc2[nH]1 | -256*
CN=c1scc(-c2ccccc2F)n1/N=C(\C)c1cccnc1 | -163*
CSc1ccc(-c2cc(=O)c3ccccc3o2)cc1 | -328*
COc1ccc(NC(=O)c2cc3ccccc3o2)cc1 | -152*
O=C(CC1NCCNC1=O)Nc1ccc(Cl)c(Cl)c1 (stereo not given) | -92*
Cc1ccc2sc(NC(=O)C3CC3)nc2c1C | -73*
O=C(c1ccc([N+](=O)[O-])o1)N1CCc2ccccc21 | -190*
CC(Cc1cccs1)NC(=O)Nc1ccc(Cl)cc1 (stereo not given) | -221*
O=C1CN(c2nc(-c3cccs3)nc3sc4c(c23)CCCC4)CCN1 | -109*
Cc1ccnc(Nc2nc(-c3ccc(F)cc3)cs2)c1 | -162*
COC(=O)[C@@H](C)NC(=O)c1ccc2oc(CCc3ccccc3)nc2c1 | -169*
Cc1ccc(/C=N/c2sc3c(c2C#N)CCC3)s1 | -146*
Cc1ccc(-c2cc(C(=O)NC3CCCCC3)no2)cc1 | -163*
c1cc(CSc2nnc(-c3ccc4c(c3)OCO4)o2)ccn1 | -86*
COc1ccccc1C(=O)Nc1ccc2c(c1)OCCO2 | -124*
c1ccc(-c2n[nH]c(-c3ccccn3)n2)cc1 | -114*
Cc1ccc(C(=O)Nc2cccc(C(=O)NCc3ccco3)c2)cc1 | -72*
CCOc1ccc(-c2nnc(NC(=O)c3ccc(OCC(C)C)c(OC)c3)o2)cc1 | 58
Cn1nnc(NC(=O)c2ccc(C(C)(C)C)cc2)n1 | -95*
SMILES | aSyn UTR act
COc1cc(OC)c(NC2=CC(=O)C(=O)c3ccccc32)cc1Cl | 107
O=C(Nc1cccc2nsnc12)c1cccs1 | -143*
Cc1ccnc(NC(=O)c2cccc(S(=O)(=O)N3CCCc4ccccc43)c2)c1 | -128*
O=C(COC(=O)c1ccccc1Br)NCCC1=CCCCC1 | -64*
Cc1ccc(N=Cc2sc(O)c3ccccc23)c(C)c1 | -190*
OC1CCCCC1Sc1nc2ccccc2s1 (stereo not given) | -88*
Cc1cc(C(=O)Cn2cnc3ccccc3c2=O)c(C)n1C1CC1 | -109*
COc1ccc2c(Cn3cnc4cc([N+](=O)[O-])ccc4c3=O)cc(=O)oc2c1 | 72
Cc1ccc(C(=O)Cn2cnc3ccccc3c2=O)cc1C | -155*
Cc1ccc(S(=O)(=O)Nc2cccc(-c3ccc(N4CCCCCC4)nn3)c2)cc1 | -125*
Cc1ccc(C)c(Cn2nnc(C(=O)Nc3ccc4c(c3)OCCO4)c2N)c1 | -106*
FC(F)Sc1ccc(NC(=S)NC2CCCC2)cc1 | -105*
CCc1ccc2nc3sc(C(=O)O)cc3cc2c1 | -81*
CCS(=O)(=O)N1Cc2ccccc2CC1C(=O)Nc1nc2c(C)cccc2s1 (stereo not given) | -69*
COc1cccc(N/N=C/c2cccc(Br)c2O)c1 | -117*
COc1ccc(CC(=O)Nc2ccc(-c3cn4ccc(C)cc4n3)cc2)cc1 | -110*
COc1cccc(/C=N/NC(=O)c2cccs2)c1 | -137*
c1ccc(-c2csc(Nc3cccnc3)n2)cc1 | -164*
COC(=O)/C=C/c1ccccc1S(=O)(=O)N(Cc1ccccc1)Cc1ccco1 | 89
c1ccc(-c2nnc(-c3ccccc3)o2)cc1 | -96*
Cc1ccsc1/C=N/N=C/c1sccc1C | -181*
CCN1CCN(Cc2ccc(OCc3ccccc3)c(OC)c2)CC1 | -90*
COc1cc(OC)cc(C(=O)Nc2ccc3nc4n(c(=O)c3c2)CCCC4)c1 | -120*
CC(=O)Oc1ccc(C(=O)Nc2cc(C)on2)cc1 | -84*
COc1cccc(NC(=O)Nc2ccc3c(c2)CCC3)c1 | -130*
SMILES | aSyn UTR act
O=C(O)c1cc(N/N=C/c2cccc3ccccc23)ccc1Cl | -131*
CC1CCC(NC(=O)Cn2cc3c(n2)CCCC3)CC1 (stereo not given) | -157*
COC(=O)c1cnc(Oc2ccc(NC(=O)NC(=O)c3c(OC)cccc3OC)cc2)cc1C(F)(F)F | 74
Nn1c(COc2ccccc2)nc2ccccc2c1=O | -70*
O=C(Nc1ccccc1)c1ccc(F)cc1F | -108*
CCOC(=O)c1ccc(Nc2cnc3ccccc3n2)cc1 | -176*
Cc1ccc(-c2csc(NC(=S)NC(=O)c3cccs3)n2)cc1 | -77*
CN1CCN(c2ccc([N+](=O)[O-])cc2C(=O)c2ccc(Br)cc2)CC1 | 67
Cc1cc(C)c(C#N)c(SCc2cn3c(C)cccc3n2)n1 | -104*
O=[N+]([O-])c1ccccc1/C=N/NC1=NCCCCC1 | -173*
Cc1cccc(N(C)S(=O)(=O)c2ccc(-c3cc(C)no3)s2)c1 | 88
COc1cccc(NC(=O)c2ocnc2C)c1 | -81*
CC(=O)c1coc2c1cc(O)c1ccccc12 | -83*
CCOC(=O)C(C)Oc1cccc2c(=O)n(CC(=O)NCc3ccc4c(c3)OCO4)ccc12 (stereo not given) | 65
CCOC(=O)Cc1cnc(NC(=O)c2ccccc2)s1 | -113*
CS(=O)(=O)c1ccc2nc(NC(=O)Nc3ccccc3F)sc2c1 | -109*
Cc1ccc(Cn2ccc(-c3cnc(-c4ccccc4)s3)n2)cc1 | -128*
Cc1ccc2nc(-c3ccc(SCC(=O)Nc4nc(C)cs4)nc3)[nH]c2c1 | -247*
O=C(Nc1cccc([N+](=O)[O-])c1)c1ccc2ccccc2c1O | -128*
CCOC(=O)c1sc(NC(=O)c2ccccc2)cc1C | -181*
CC(=C/c1ccco1)/C=N/N1CCN(c2ccccc2)CC1 | -175*
COCC(C)n1c(SCc2cc(=O)n3cc(C)ccc3n2)nc2ccccc2c1=O (stereo not given) | 64
